Here are results for 14 compounds from PubChem BioAssay.

Experiment [1] deals with Wnt5a (protein binding on small-molecule microarray). As to the kind of experiment: Wnt5a binders on small-molecule microarray, primary screen, biophysical, 635/667 nm fluorescence (AID 1142).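 Further: fluorescence read at 667 nm with signal to noise per printed feature.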 Conditions: 635 nm fluorescence, higher = more signal.
A short description of experiment [2]: cell viability in Huh7 cells, primary screen, cytotoxicity control for HCV replication inhibitor project, CellTiter-Glo luminescence, basal, 48 h (AID 1143).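 Further: Huh7 hepatoma cells carrying a hepatitis C replication reporter with no stimulus; test concentration not given here.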 Conditions: Huh7 HCV replicon, higher = more signal, called active from +8 up or from −8 down. In general terms: In ATP-based viability assays light output follows the ATP content of the culture.
The nature of experiment [3]: P. aeruginosa biofilm formation inhibitors, primary screen, PAO1 strain, BacTiter-Glo luminescence, LB-PBS (AID 1144). The note with it: 12 h, higher = more signal.
Experiment [4] is described as follows: CREB reporter modulators without forskolin, primary screen, cell-based, PC12, CRE-LacZ reporter, unstimulated (AID 1145). Conditions: no forskolin, luminescence, 4.5 h, higher = more signal, called active from +8 up or from −8 down.
Experiment [5] in a line: CREB reporter modulators under forskolin, primary screen, cell-based, PC12, CRE-LacZ reporter, forskolin-stimulated (AID 1146).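 Further: PC12 cells with 6xCRE LacZ reporter stimulated by forskolin 10 µM; beta-galactosidase reporter signal reflecting CREB driven transcription.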 The note with it: luminescence, 4.5 h, higher = more signal, called active from +8 up or from −8 down.
Experiment [6] addresses Streptavidin (Streptomyces avidinii) (UniProt P22629). Nature of the experiment: streptavidin binders on small-molecule microarray, primary screen, artefact control for SMM compound annotation, biophysical, 635/667 nm fluorescence (AID 1147).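 Further: signal reflects streptavidin binding to arrayed compounds as a control protein.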 The note with it: streptavidin binding, higher = more signal.
Experiment [7] can be described thus: small-molecule binders of probe aInhba, primary screen, biochemical, small-molecule microarray, 635/667 nm fluorescence (AID 1148).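 Further: score merges 667nm spot fluorescence with signal-to-noise for antibody binding to printed compounds.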 Conditions: higher = more signal.
The target of experiment [8] is Torsin-1A (Homo sapiens) (UniProt O14656). As to the kind of experiment: torsin A binders from cell lysate, primary screen, small-molecule microarray, wild-type, 635/667 nm (AID 1149). Conditions: COS7 hTOR1A-WT lysate, 635 nm fluorescence, higher = more signal.
For experiment [9] the target is unchanged. As to the kind of experiment: small-molecule binders of mutant TOR1A in lysate, primary screen, cell lysate, small-molecule microarray, COS7 lysate, 635/667 nm fluorescence (AID 1150).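 Further: score pools 667 nm emission and signal to noise measuring lysate protein binding.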 The note with it: COS7 hTOR1A mutant lysate, 635 nm fluorescence, higher = more signal.
Experiment [10] relates to Sonic hedgehog protein (Shh). Nature of the experiment: small-molecule binders of Shh protein, primary screen, biochemical, small-molecule microarray, 635/667 nm fluorescence (AID 1151).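 Further: Shh protein binding to compounds spotted on small-molecule microarray slides; score combines spot fluorescence intensity with signal-to-noise across triplicate slides.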 Conditions: small-molecule microarray binding, 635 nm fluorescence; higher = more signal.

SMILES strings stand for the structures. Active and inactive are the calls of the source. Unless noted, how the calls were made is not given here.

Torsin-1A (Homo sapiens), sequence (O14656 whole entry, looked up): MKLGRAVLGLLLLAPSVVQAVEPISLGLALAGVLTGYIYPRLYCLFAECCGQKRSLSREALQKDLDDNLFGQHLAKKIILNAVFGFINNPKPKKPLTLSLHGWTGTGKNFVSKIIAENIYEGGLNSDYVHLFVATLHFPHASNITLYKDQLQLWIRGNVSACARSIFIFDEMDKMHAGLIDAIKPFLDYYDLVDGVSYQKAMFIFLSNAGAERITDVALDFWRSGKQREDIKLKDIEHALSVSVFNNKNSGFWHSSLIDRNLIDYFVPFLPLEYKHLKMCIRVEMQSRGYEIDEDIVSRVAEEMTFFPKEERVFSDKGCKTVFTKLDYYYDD
Streptavidin (Streptomyces avidinii), sequence (P22629 whole entry, looked up): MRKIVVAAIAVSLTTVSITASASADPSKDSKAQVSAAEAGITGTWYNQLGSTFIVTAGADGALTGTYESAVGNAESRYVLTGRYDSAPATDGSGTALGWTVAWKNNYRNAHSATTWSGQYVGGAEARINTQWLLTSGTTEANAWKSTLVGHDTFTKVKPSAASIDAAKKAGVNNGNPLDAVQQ

With `CO[C@H]1O[C@H](CO)[C@@H](OC(=O)Nc2ccc3c(c2)OCO3)[C@H](OC(=O)Nc2ccccc2-c2ccccc2)[C@H]1OC(=O)Nc1ccccc1-c1ccccc1`, the composite z-score came to 1.07 in experiment [1]; 0.2 in [6]; 0.196 in [7]; 0.384 with Torsin-1A (Homo sapiens) [8]; 1.55 in the experiment with Torsin-1A (Homo sapiens) [9]; 0.333 in experiment [10]. For the same compound, the z-score in [2] is -5.61 (inactive); in experiment [3] it was -0.378 (inactive); in experiment [4], 1.5 (inactive); in [5], -1.05 (inactive).

As to `CO[C@H]1O[C@H](CO)[C@@H](OC(=O)Nc2ccccc2-c2ccccc2)[C@H](OC(=O)Nc2ccccc2)[C@H]1OC(=O)Nc1ccccc1`, the composite z-score came to 1.32 in [1]; 0.29 in experiment [6]; 0.122 in [7]; 0.616 with Torsin-1A (Homo sapiens) [8]; 1.6 in the experiment with Torsin-1A (Homo sapiens) [9]; 1.1 in [10]. Besides, the z-score in experiment [2] is -3.8 (inactive); in [3], -0.589 (inactive); in [4], -0.254 (inactive); in experiment [5] it was -2.07 (inactive).

For the compound `COc1ccc(C(=O)Nc2ccc3c(c2)[C@@]2(O[C@H](CCO)[C@@H]([Si](C)(C)c4ccc(OC)cc4)[C@@H]2C)C(=O)N3Cc2ccccc2)cc1`, the composite z-score is 0.0753 in experiment [1]; 0.0576 in experiment [6]; 0.288 in experiment [7]; -0.193 with Torsin-1A (Homo sapiens) [8]; 0.46 with Torsin-1A (Homo sapiens) [9]; 1.93 in [10]. The z-score in [2] is -8.09 (active); in experiment [3], -0.0986 (inactive); in experiment [4] it was 5.6 (inactive); in [5] it was -0.352 (inactive).

`COc1ccccc1CN1C(=O)c2ccccc2[C@](Cc2ccccc2I)(C(=O)NCC(C)C)[C@@H]1c1ccc(CO)cc1`: the composite z-score in [1] is 0.0108; in experiment [6], -0.738; in [7], 0.126; in the experiment with Torsin-1A (Homo sapiens) [8] it was -0.0986; with Torsin-1A (Homo sapiens) [9], -0.61; in experiment [10], 0.034. The z-score in [2] was -2.13 (inactive); in experiment [3], 0.584 (inactive); in [4] it was 0.0279 (inactive); in [5], -0.542 (inactive).

Turning to `CN1C(=O)C2C(C1=O)C1C=C(c3ccc(CO)cc3)C2C(C2CC2)N1C` (stereo not given), the composite z-score in experiment [1] is -0.283; in experiment [6] it was -0.095; in experiment [7], -0.128; in the experiment with Torsin-1A (Homo sapiens) [8], 0.508; in the experiment with Torsin-1A (Homo sapiens) [9] it was 0.286; in [10] it was -0.605. Further, the z-score in experiment [2] is -0.131 (inactive); in experiment [3] it was 0.178 (inactive); in [4], -0.219 (inactive); in [5] it was 0.173 (inactive).

In the case of `COC(=O)[C@@]1(Cc2ccccc2)[C@H]2c3cc(C(=O)N(C)C)n(CCSC(=N)N)c3C[C@H]2CN1C(=O)c1ccccc1`, the composite z-score is -0.042 in experiment [1]; -0.405 in [6]; 0.0444 in experiment [7]; -0.524 with Torsin-1A (Homo sapiens) [8]; -0.209 with Torsin-1A (Homo sapiens) [9]; -0.564 in experiment [10]. In addition, the z-score was 0.0619 (inactive) in experiment [2], -0.367 (inactive) in experiment [3], 0.583 (inactive) in experiment [4] and 0.53 (inactive) in experiment [5].

Consider `COc1ccc([Si](C)(C)[C@@H]2[C@@H](CC(=O)N3CCC[C@H]3CO)O[C@]3(C(=O)N(Cc4cccc(N5CCCCC5=O)c4)c4ccccc43)[C@H]2C)cc1`, for which the composite z-score in experiment [1] is -0.104; in [6], -0.164; in experiment [7] it was -0.176; in the experiment with Torsin-1A (Homo sapiens) [8], 0.594; with Torsin-1A (Homo sapiens) [9], 0.81; in experiment [10] it was 1.68. Besides, the z-score was -2.77 (inactive) in experiment [2], -0.331 (inactive) in experiment [3], 0.105 (inactive) in experiment [4] and -0.95 (inactive) in [5].

For `COc1cc(OC)c(C(O)C2C=CC3C(=O)N(c4ccccc4)C(=O)C3N2Nc2ccc(C(C)C)cc2)cc1Br` (stereo not given), the composite z-score in experiment [1] came to 0.386; in [6], 1.71; in experiment [7], 0.136; with Torsin-1A (Homo sapiens) [8] it was 0.255; in the experiment with Torsin-1A (Homo sapiens) [9], 0.345; in experiment [10] it was 0.415. Besides, the z-score in experiment [2] was -0.942 (inactive); in experiment [3] it was -1.49 (inactive); in experiment [4], 1.78 (inactive); in experiment [5], -0.567 (inactive).

As for `O=C(NCc1ccccc1)[C@@H]1c2ccccc2C(=O)N(Cc2ccc(OC(F)(F)F)cc2)[C@H]1c1ccc(CO)cc1`, the composite z-score was -0.134 in experiment [1]; -0.756 in experiment [6]; 0.0102 in experiment [7]; 0.521 with Torsin-1A (Homo sapiens) [8]; 0.162 with Torsin-1A (Homo sapiens) [9]; -0.493 in [10]. Besides, the z-score in experiment [2] was -0.495 (inactive); in experiment [3] it was 0.0274 (inactive); in [4], 0.208 (inactive); in [5], 0.129 (inactive).

Consider `C=CCC(OC(C)=O)[C@@H]1[C@@H](N(Cc2cccc3ccccc23)C(=O)c2ccc(-c3ccccc3)cc2)c2cc(OCCCO)ccc2N1C(=O)Cc1ccc2ccccc2c1` (stereo not given in full), for which the composite z-score is -0.0281 in [1]; 0.911 in experiment [6]; 0.0108 in experiment [7]; -0.175 with Torsin-1A (Homo sapiens) [8]; -0.337 in the experiment with Torsin-1A (Homo sapiens) [9]; 0.068 in [10]. Also, the z-score in experiment [2] was -0.182 (inactive); in [3], 0.0777 (inactive); in [4], -0.141 (inactive); in experiment [5] it was 0.0677 (inactive).

With `COC(=O)C(CC#Cc1ccc2c(c1)[C@]1(C(=O)N2)[C@H](C(=O)NC[C@H](O)c2ccccc2)[C@H]2C(=O)O[C@H](c3ccccc3)[C@H](c3ccccc3)N2[C@@H]1c1ccccc1OCCO)C(=O)OC`, the composite z-score in experiment [1] is 0.649; in experiment [6], 0.703; in [7] it was 0.0154; in the experiment with Torsin-1A (Homo sapiens) [8], 0.326; with Torsin-1A (Homo sapiens) [9] it was 0.506; in [10], 1.32. Further, the z-score in experiment [2] was -6.04 (inactive); in experiment [3], -1.21 (inactive); in [4], -0.671 (inactive); in experiment [5] it was -0.276 (inactive).

For `C=C(COC)C(=O)CC[C@@H](OC(C)=O)c1ccccc1OCCO`, the composite z-score is 0.866 in experiment [1]; -0.507 in experiment [6]; -0.0403 in experiment [7]; 0.135 with Torsin-1A (Homo sapiens) [8]; 1.05 with Torsin-1A (Homo sapiens) [9]; 2.32 in experiment [10]. Also, the z-score in experiment [2] was -2.43 (inactive); in [3] it was -0.787 (inactive); in experiment [4] it was 1.54 (inactive); in experiment [5], 8.39 (active).

For `N#Cc1ccc(-c2cccc(=O)o2)cc1`, the composite z-score in experiment [1] amounted to 0.0017; in experiment [6], 0.427; in experiment [7], 0.085; with Torsin-1A (Homo sapiens) [8], 0.435; with Torsin-1A (Homo sapiens) [9], 0.0587; in experiment [10], 0.458. The z-score was 0.454 (inactive) in [2], -0.131 (inactive) in experiment [3], -0.163 (inactive) in experiment [4] and 0.648 (inactive) in [5].

Take `COCCOC(=O)N1C(=O)[C@@]2(c3ccccc31)[C@H](c1ccc(O)cc1)N1[C@H](c3ccccc3)[C@H](c3ccccc3)OC(=O)[C@H]1[C@@H]2C(=O)N1CCCCCCC1`: the composite z-score in experiment [1] amounted to 1.08; in [6], 3.03; in experiment [7], 2.08; with Torsin-1A (Homo sapiens) [8], 1.32; in the experiment with Torsin-1A (Homo sapiens) [9] it was 2.13; in experiment [10], 1.96. Also, the z-score is -2.61 (inactive) in experiment [2], -1.17 (inactive) in [3], 0.0816 (inactive) in [4] and -0.0911 (inactive) in experiment [5].
